Reference: PubChem BioAssay (EPA / NIEHS)
The source made the active and inactive calls. Rule for the calls: active = hit-call score of the fitted dose curve at least 0.9, where 1 is the maximum; inactive = score below 0.9.

Tests used:
[1] = ATG_CRE_CIS: Attagene CIS-FACTORIAL HepG2 Assay for human cAMP Responsive Element (CRE) binding protein 3 (AID 2282926); details: HepG2 CRE cis-reporter, Attagene multiplexed mRNA; actives raise or lower the signal
Summary of the method: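 Endogenous transcription factor activity read via CRE-regulated reporter transcripts in transfected HepG2 cells. After 24 h exposure, RNA was reverse-transcribed, amplified, fluorescently labelled and sized by capillary electrophoresis; gain or loss fitted against DMSO.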

[2] = biological target: CCAAT/enhancer-binding protein beta (Homo sapiens) (UniProt P17676); assay: ATG_C_EBP_CIS: Attagene CIS-FACTORIAL HepG2 Assay for human CCAAT/Enhancer Binding Protein (C/EBP) beta (AID 2282927); details: HepG2 Attagene cis-factorial transcription factor reporter; actives raise or lower the signal
Summary of the method: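 HepG2, transient MRTU transfection, 24 h treatment. RT-PCR plus CE fluorescence; DMSO negative control, bidirectional fit.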

[3] = ATG_CMV_CIS: Attagene CIS-FACTORIAL HepG2 Assay for human CMV (Internal Marker) (AID 2282928); details: HepG2 CMV promoter reporter, transcription factor profiling; actives raise or lower the signal;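 note: endpoint acts as a background internal control marker rather than a target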
Summary of the method: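 24 h chemical treatment, HepG2 with transient multi-reporter transfection; RNA → oligo(dT) RT → PCR → 6-FAM extension → HpaI digest → CE fluorescence. Bidirectional fit, DMSO negative control.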

[4] = ATG_DR4_LXR_CIS: Attagene CIS-FACTORIAL HepG2 Assay for human Liver X Receptor (LXR), DR4 submotif (AID 2282929); details: HepG2 Attagene DR4 cis-reporter, mRNA transcription; actives raise or lower the signal
Summary of the method: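 HepG2 cells were transiently transfected with multiple cis-regulated reporter units and dosed for 24 hours. The DR4 reporter mRNA was quantified by RT-PCR, 6-FAM labelling and capillary electrophoresis. Bidirectional fits used DMSO as baseline.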

[5] = biological target: Aryl hydrocarbon receptor (Homo sapiens) (UniProt P35869); assay: ATG_Ahr_CIS: Attagene CIS-FACTORIAL HepG2 Assay for human Aryl Hydrocarbon Receptor (Ahr) (AID 2282930); details: HepG2 AhR cis-factorial reporter transcription; actives raise or lower the signal
Summary of the method: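 Endogenous factor activity is tracked through cis-promoter reporter units transfected into HepG2 cells. Transcript levels at 24 h are read by fluorescent RT-PCR and capillary electrophoresis, with activity in either direction scored relative to DMSO.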

[6] = ATG_AP_1_CIS: Attagene CIS-FACTORIAL HepG2 Assay for human Activator Protein 1 (AP-1) (AID 2282931); details: HepG2 Attagene cis-factorial AP-1 reporter mRNA; actives raise or lower the signal
Summary of the method: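 HepG2 cells transiently transfected with cis-element-driven reporter transcription units, dosed for 24 hours. Reporter mRNA measured by RT-PCR, 6-FAM labelling, HpaI digestion and capillary electrophoresis. Bidirectional fitting against DMSO baseline.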

[7] = ATG_AP_2_CIS: Attagene CIS-FACTORIAL HepG2 Assay for human Activator Protein 2 (AP-2) (AID 2282932); details: HepG2 AP-2 cis-reporter, Attagene transcription factor profiling; actives raise or lower the signal
Summary of the method: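 Read-out: fluorescent reporter mRNA via RT-PCR and capillary electrophoresis, 24 h post-dose in transiently transfected HepG2. Endogenous factors drive cis-promoter reporters; gain or loss of signal fitted bidirectionally against DMSO.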

[8] = ATG_BRE_CIS: Attagene CIS-FACTORIAL HepG2 Assay for human Bone Morphogenetic Protein (BMP) Response Element (BRE) (AID 2282933); details: HepG2 BMP response element reporter, Attagene transcription factor profiling; actives raise or lower the signal
Summary of the method: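 HepG2 cells transiently transfected with multiplexed cis-element reporter units were dosed with chemical for 24 h. Reporter mRNA was measured by RT-PCR with fluorescent labelling, HpaI digestion and capillary electrophoresis; bidirectional fitting relative to DMSO.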

[9] = biological target: Retinoic acid receptor alpha (Homo sapiens) (UniProt P10276); assay: ATG_DR5_RAR_CIS: Attagene CIS-FACTORIAL HepG2 Assay for human Retinoic Acid Receptor Alpha (RARE), DR5 submotif (AID 2282934); details: HepG2 Attagene cis-factorial RARE DR5 reporter, mRNA; actives raise or lower the signal
Summary of the method: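 After 24 h of chemical exposure, transiently transfected HepG2 cells were lysed for total RNA; the DR5-regulated reporter transcript was quantified via RT-PCR and capillary electrophoresis, with activity fitted bidirectionally against DMSO.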

[10] = ATG_E_Box_CIS: Attagene CIS-FACTORIAL HepG2 Assay for human Enhancer Box (E-box) (AID 2282936); details: HepG2 E-box cis-reporter transcription, actives raise or lower the signal
Summary of the method: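 Transiently transfected HepG2, endogenous TF-driven reporters, 24 h dosing. Readout: RT-PCR plus capillary electrophoresis of fluorescent reporter fragments. Gain or loss of signal fitted bidirectionally against DMSO baseline.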

[11] = ATG_M_61_CIS: Attagene CIS-FACTORIAL HepG2 Assay for M61 Transcription Factor (Internal Marker) (AID 2282937); details: HepG2 Attagene CIS-FACTORIAL M61 internal marker reporter; actives raise or lower the signal
Summary of the method: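 HepG2 cells transiently transfected with multiplexed cis-promoter reporter units reporting endogenous transcription factor activity, measured 24 h after dosing. Reporter mRNA quantified by RT-PCR and capillary electrophoresis; bidirectional fit against DMSO baseline.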

[12] = ATG_EGR_CIS: Attagene CIS-FACTORIAL HepG2 Assay for human Early Growth Response 1 (EGR1) (AID 2282938); details: HepG2 Attagene CIS-FACTORIAL EGR reporter mRNA; actives raise or lower the signal
Summary of the method: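 HepG2 cells transiently transfected with cis-element-driven multiplexed reporter units, dosed for 24 h. EGR1-element reporter mRNA quantified by RT-PCR, 6-FAM labelling, HpaI digestion and capillary electrophoresis; bidirectional fit versus DMSO.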

[13] = ATG_M_19_CIS: Attagene CIS-FACTORIAL HepG2 Assay for M19 Transcription Factor (Internal Marker) (AID 2282939); details: HepG2 Attagene CIS-FACTORIAL M19 internal marker reporter; actives raise or lower the signal
Summary of the method: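 HepG2 cells transiently transfected with cis-regulated multiple reporter transcription units were dosed for 24 h; reporter mRNA was quantified by RT-PCR, 6-FAM primer-extension labelling, HpaI digestion and capillary electrophoresis, with bidirectional fitting against DMSO baseline.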

[14] = ATG_Ets_CIS: Attagene CIS-FACTORIAL HepG2 Assay for human Erythroblast Transformation Specific (ETS) (AID 2282941); details: HepG2 ETS cis-reporter transcription, actives raise or lower the signal
Summary of the method: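 Cis-regulated reporter mRNA induction in HepG2 (transient transfection), 24 h exposure, RT-PCR plus capillary electrophoresis detection; DMSO serves as negative control and baseline.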

[15] = biological target: Hepatocyte nuclear factor 3-beta (Homo sapiens) (UniProt Q9Y261); assay: ATG_FoxA2_CIS: Attagene CIS-FACTORIAL HepG2 Assay for human Forkhead box A2 (FOXA2) (AID 2282942); details: HepG2 cis-reporter transcription factor activity, 24 h; actives raise or lower the signal
Summary of the method: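 HepG2 transiently transfected with a multiplexed cis-promoter reporter library read endogenous FOXA2 activity. After 24 h compound exposure, reporter mRNA was quantified by RT-PCR, HpaI digestion and capillary electrophoresis. Bidirectional fit against DMSO.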

[16] = ATG_FoxO_CIS: Attagene CIS-FACTORIAL HepG2 Assay for human Forkhead box O (FoxO) (AID 2282943); details: HepG2 Attagene cis-reporter, FoxO element, mRNA; actives raise or lower the signal
Summary of the method: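 Transfected HepG2 reporter cells exposed to test chemical for 24 h; reporter RNA measured by reverse transcription, PCR and fluorescent capillary electrophoresis; curves fitted for increases and decreases against DMSO.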

[17] = ATG_GATA_CIS: Attagene CIS-FACTORIAL HepG2 Assay for human GATA Binding Protein (AID 2282944); details: HepG2 GATA cis-element reporter, Attagene multiplex mRNA; actives raise or lower the signal
Summary of the method: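 HepG2 cells transiently transfected with multiplexed cis-element reporter units reflecting endogenous transcription factor activity; reporter mRNA measured after 24 h dosing by RT-PCR, 6-FAM labeling, HpaI digestion and capillary electrophoresis. Bidirectional fitting versus DMSO baseline.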

[18] = ATG_GLI_CIS: Attagene CIS-FACTORIAL HepG2 Assay for human Zinc Finger Protein GLI1 (AID 2282945); details: HepG2, Attagene cis-factorial reporter mRNA, GLI element; actives raise or lower the signal
Summary of the method: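 Transiently transfected HepG2 cells report endogenous transcription factor activity via cis-element-driven reporter units. After 24 h compound exposure, reporter mRNA was measured by RT-PCR with capillary electrophoresis; bidirectional fitting against DMSO baseline.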

[19] = biological target: Transcription factor E2F1 (Homo sapiens) (UniProt Q01094); assay: ATG_E2F_CIS: Attagene CIS-FACTORIAL HepG2 Assay for human E2F Transcription Factor 1 (AID 2282935); details: HepG2 Attagene cis-reporter, E2F reporter RNA transcripts; actives raise or lower the signal
Summary of the method: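 Transient MRTU transfection of HepG2; 24 h compound exposure; RNA → oligo(dT) RT → PCR → FAM label → HpaI cut → CE fluorescence. Gain/loss of signal fit against DMSO.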

Measured: AC50

Aryl hydrocarbon receptor (Homo sapiens), sequence (P35869 whole entry, looked up): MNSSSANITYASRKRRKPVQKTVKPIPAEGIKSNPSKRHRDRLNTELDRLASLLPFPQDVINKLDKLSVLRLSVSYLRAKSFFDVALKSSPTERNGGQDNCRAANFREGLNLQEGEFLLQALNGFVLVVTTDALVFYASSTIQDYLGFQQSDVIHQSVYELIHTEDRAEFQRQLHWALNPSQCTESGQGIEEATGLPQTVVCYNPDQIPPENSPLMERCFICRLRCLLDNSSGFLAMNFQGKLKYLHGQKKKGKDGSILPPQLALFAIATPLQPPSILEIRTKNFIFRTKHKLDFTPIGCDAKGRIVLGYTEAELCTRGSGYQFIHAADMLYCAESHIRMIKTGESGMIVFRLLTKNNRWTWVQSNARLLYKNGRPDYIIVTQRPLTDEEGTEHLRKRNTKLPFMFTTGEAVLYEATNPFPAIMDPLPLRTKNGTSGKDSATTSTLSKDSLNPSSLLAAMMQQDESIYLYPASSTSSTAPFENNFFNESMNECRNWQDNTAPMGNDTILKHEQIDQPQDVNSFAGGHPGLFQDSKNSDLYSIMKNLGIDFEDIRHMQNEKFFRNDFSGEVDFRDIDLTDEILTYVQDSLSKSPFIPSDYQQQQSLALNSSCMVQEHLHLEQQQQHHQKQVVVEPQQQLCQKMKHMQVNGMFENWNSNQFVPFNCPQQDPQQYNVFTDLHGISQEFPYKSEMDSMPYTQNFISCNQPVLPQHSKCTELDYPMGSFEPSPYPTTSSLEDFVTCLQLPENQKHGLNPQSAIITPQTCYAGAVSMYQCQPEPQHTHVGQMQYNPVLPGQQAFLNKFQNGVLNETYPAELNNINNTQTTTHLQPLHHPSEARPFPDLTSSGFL
CCAAT/enhancer-binding protein beta (Homo sapiens), sequence (P17676 whole entry, looked up): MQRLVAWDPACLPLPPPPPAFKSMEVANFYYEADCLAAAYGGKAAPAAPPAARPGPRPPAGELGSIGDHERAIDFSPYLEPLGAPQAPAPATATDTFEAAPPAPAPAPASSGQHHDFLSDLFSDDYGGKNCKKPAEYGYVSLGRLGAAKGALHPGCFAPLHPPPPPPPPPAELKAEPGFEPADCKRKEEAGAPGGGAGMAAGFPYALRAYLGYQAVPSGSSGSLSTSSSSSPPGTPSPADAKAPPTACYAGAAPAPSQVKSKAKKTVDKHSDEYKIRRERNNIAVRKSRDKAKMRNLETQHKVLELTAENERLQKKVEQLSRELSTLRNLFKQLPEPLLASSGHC
Retinoic acid receptor alpha (Homo sapiens), sequence (P10276 whole entry, looked up): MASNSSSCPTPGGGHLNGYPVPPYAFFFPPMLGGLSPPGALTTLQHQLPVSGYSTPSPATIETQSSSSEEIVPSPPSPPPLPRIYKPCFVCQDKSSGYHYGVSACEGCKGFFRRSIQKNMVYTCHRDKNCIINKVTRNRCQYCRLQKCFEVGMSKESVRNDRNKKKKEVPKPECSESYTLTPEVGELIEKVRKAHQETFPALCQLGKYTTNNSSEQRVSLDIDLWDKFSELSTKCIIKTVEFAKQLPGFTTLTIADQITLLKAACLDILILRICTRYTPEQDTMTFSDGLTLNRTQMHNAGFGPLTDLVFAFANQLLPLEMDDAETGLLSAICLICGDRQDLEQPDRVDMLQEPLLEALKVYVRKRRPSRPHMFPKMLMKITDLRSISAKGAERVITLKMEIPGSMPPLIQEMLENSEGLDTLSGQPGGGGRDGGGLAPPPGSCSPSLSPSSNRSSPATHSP
Transcription factor E2F1 (Homo sapiens), sequence (Q01094 whole entry, looked up): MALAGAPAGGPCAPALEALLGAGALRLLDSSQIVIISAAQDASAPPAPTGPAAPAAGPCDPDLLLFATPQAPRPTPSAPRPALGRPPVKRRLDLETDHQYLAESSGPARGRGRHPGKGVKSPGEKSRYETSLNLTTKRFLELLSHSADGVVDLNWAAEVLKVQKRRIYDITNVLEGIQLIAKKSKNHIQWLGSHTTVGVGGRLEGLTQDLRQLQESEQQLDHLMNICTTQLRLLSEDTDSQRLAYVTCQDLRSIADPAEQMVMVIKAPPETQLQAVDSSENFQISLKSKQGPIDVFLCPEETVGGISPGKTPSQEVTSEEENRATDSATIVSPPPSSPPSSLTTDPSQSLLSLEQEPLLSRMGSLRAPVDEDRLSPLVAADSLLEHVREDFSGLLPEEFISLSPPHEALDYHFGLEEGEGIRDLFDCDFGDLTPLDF
Hepatocyte nuclear factor 3-beta (Homo sapiens), sequence (Q9Y261 whole entry, looked up): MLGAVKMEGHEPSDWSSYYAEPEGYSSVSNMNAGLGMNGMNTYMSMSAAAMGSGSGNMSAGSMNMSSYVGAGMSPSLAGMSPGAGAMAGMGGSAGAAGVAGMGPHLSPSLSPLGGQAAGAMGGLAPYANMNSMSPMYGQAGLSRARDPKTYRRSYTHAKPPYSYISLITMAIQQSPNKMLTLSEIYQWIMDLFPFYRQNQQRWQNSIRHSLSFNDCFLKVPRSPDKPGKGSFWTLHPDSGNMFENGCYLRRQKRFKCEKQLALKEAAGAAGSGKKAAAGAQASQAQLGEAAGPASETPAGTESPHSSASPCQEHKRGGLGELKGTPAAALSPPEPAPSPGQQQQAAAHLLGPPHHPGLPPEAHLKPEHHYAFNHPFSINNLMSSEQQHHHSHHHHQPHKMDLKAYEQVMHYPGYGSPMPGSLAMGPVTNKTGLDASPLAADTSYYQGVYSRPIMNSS

CC(Oc1cc(Cl)ccc1Cl)C(=O)O (configuration not stated)
inactive: [1] | [2] | [3] | [4] | [5] | [6] | [7] | [8] | [9] | [10] | [11] | [12] | [13] | [14] | [15] | [16] | [17] | [18]

COc1cc(C(C)C)ccc1C
inactive: [1] | [2] | [3] | [4] | [5] | [6] | [7] | [8] | [9] | [10] | [11] | [12] | [13] | [14] | [15] | [16] | [17] | [18]

CC(=O)O[C@H]1C[C@@H]2CC[C@@]1(C)C2(C)C
inactive: [1] | [2] | [3] | [4] | [5] | [6] | [7] | [8] | [19] | [10] | [12] | [13] | [14] | [15] | [16] | [17] | [18]

Nc1ccc(N)c2c1C(=O)c1ccccc1C2=O
inactive: [3] | [4] | [6] | [7] | [8] | [19] | [10] | [11] | [12] | [13] | [14] | [15] | [16] | [17] | [18]
active: [1] 3.11 µM | [2] 11.3 µM | [5] 1.59 µM

O=C1OC2(c3ccccc31)c1ccc(O)c(Br)c1Oc1c2ccc(O)c1Br
inactive: [1] | [2] | [3] | [4] | [6] | [7] | [8] | [9] | [10] | [12] | [13] | [14] | [15] | [16] | [17] | [18]
active: [5] 56.6 µM

CCOCCOCCOCC
inactive: [1] | [2] | [3] | [4] | [5] | [6] | [7] | [8] | [19] | [10] | [11] | [12] | [13] | [14] | [15] | [16] | [17] | [18]

N[C@@H](Cc1cc(I)c(Oc2cc(I)c(O)c(I)c2)c(I)c1)C(=O)O
active: [5] 3.62 µM
inactive: [1] | [2] | [3] | [4] | [6] | [7] | [8] | [19] | [10] | [11] | [12] | [13] | [14] | [15] | [16] | [17] | [18]

C=C(C)C1CC=C(C)C(=O)C1 (configuration not stated)
inactive: [1] | [2] | [3] | [4] | [5] | [6] | [7] | [8] | [19] | [10] | [12] | [13] | [14] | [15] | [16] | [17] | [18]

Nc1ccc(Cl)c([N+](=O)[O-])c1
inactive: [1] | [2] | [3] | [4] | [5] | [6] | [7] | [8] | [9] | [10] | [11] | [12] | [13] | [14] | [15] | [16] | [17] | [18]

CC(C=O)Cc1ccc(C(C)(C)C)cc1 (configuration not stated)
inactive: [1] | [2] | [3] | [4] | [5] | [6] | [7] | [8] | [9] | [10] | [11] | [12] | [13] | [14] | [15] | [16] | [17] | [18]

CS(C)=O
inactive: [1] | [2] | [3] | [4] | [5] | [6] | [7] | [8] | [9] | [10] | [11] | [12] | [13] | [15] | [16] | [17] | [18]

NCCNc1cccc2ccccc12
inactive: [3] | [4] | [6] | [8] | [19] | [11] | [13] | [15] | [16] | [17] | [18]
active: [1] 170 µM | [2] 169 µM | [5] 7.19 µM | [7] 100 µM | [10] 176 µM | [12] 141 µM

CCCCCCCC(=O)OCCCCCC
inactive: [1] | [2] | [3] | [4] | [5] | [6] | [7] | [8] | [9] | [10] | [11] | [12] | [13] | [14] | [15] | [16] | [17] | [18]

COc1cc(Cl)c(OC)cc1N
active: [5] 51.2 µM
inactive: [1] | [2] | [3] | [4] | [6] | [7] | [8] | [19] | [10] | [11] | [12] | [13] | [15] | [16] | [17] | [18]

CCCCCCCCCC(=O)OC
active: [5] 74.7 µM
inactive: [1] | [2] | [3] | [4] | [6] | [7] | [8] | [9] | [10] | [12] | [13] | [15] | [16] | [17] | [18]
